In PubChem BioAssay (NCATS):
Results filed as inconclusive are left out. Active and inactive are the calls of the source. Unless noted, the call rests on the fitted dose curve; in most records, active means well fitted curve in the direction sought with a large enough effect; inconclusive means small, poorly fitted or top-dose-only effect, or another doubt; inactive means no such curve, though single readings can be large; an effect the other way counts as inactive or inconclusive.

Key:
[1] = P-glycoprotein substrates identified in KB-8-5-11 adenocarcinoma cell line, qHTS therapeutic library screen (AID 1346987); conditions: KB-8-5-11 (P-gp overexpressing) viability, CellTiter-Glo, 72 h; series mostly up to 44.5 µM; further: nearly all actives have a fitted effect of over 65% in size; further: potency means the concentration at half of the fitted maximal effect
Procedure, shortened: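 P-gp-mediated resistance screen: KB-8-5-11 cells treated 72 h with compounds in dose-response. CellTiter-Glo viability.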

[2] = NS1 protein of Zika virus - qHTS assay to identify small molecule inhibitors in human HEK 293 cells (AID 1347053); conditions: HEK293 ZIKV MR766 infection, NS1 TR-FRET, 24 h; series mostly up to 46.1 µM; further: nearly all actives have a fitted effect of over 55% in size
Procedure, shortened: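 HEK 293 cells, seeded 20 h at 37 C, were pretreated with compound 1 h, then infected with ZIKV MR766 (MOI = 0.5) for 24 h. NS1 was read by TR-FRET with two anti-NS1 antibodies, normalized to uninfected and infected wells.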

[3] = qHTS for Inhibitors of the Functional Ribonucleoprotein Complex (vRNP) of Lassa (LASV) Arenavirus: LASV Primary Screen - GLuc reporter signal (AID 1347082; calls by dose curve; tested in HEK293 reporter line; further: nearly all actives have a fitted effect of over 60% in size); conditions: LASV minigenome vRNP, Gaussia luciferase reporter; series mostly up to 57.5 µM
[4] = qHTS for Inhibitors of the Functional Ribonucleoprotein Complex (vRNP) of Lassa (LASV) Arenavirus: Viability assay - alamar blue signal for LASV Primary Screen (AID 1347083; calls by dose curve; tested in HEK293 reporter line; further: nearly all actives have a fitted effect of over 80% in size); conditions: cell viability, alamar blue fluorescence (LASV minigenome counter-screen); series mostly up to 57.5 µM
[5] = qHTS for Inhibitors of the Functional Ribonucleoprotein Complex (vRNP) of Lymphocytic Choriomeningitis Arenaviruses (LCMV): Viability assay - alamar blue signal for LCMV Primary Screen (AID 1347085; calls by dose curve; tested in HEK293 reporter line; further: nearly all actives have a fitted effect of over 80% in size); conditions: alamar blue viability counter-screen, LCMV vRNP screen cells; series mostly up to 57.5 µM
[6] = biological target: Nucleoprotein (Lymphocytic choriomeningitis virus (strain Armstrong)) (UniProt P09992); assay: qHTS for Inhibitors of the Functional Ribonucleoprotein Complex (vRNP) of Lymphocytic Choriomeningitis Arenaviruses (LCMV): LCMV Primary Screen - GLuc reporter signal (AID 1347086; calls by dose curve; further: nearly all actives have a fitted effect of over 70% in size); conditions: LCMV minigenome vRNP cell assay, Gaussia luciferase reporter; series mostly up to 57.5 µM

Measured: Potency

Chain of Nucleoprotein (Lymphocytic choriomeningitis virus (strain Armstrong)) (P09992 whole entry, looked up): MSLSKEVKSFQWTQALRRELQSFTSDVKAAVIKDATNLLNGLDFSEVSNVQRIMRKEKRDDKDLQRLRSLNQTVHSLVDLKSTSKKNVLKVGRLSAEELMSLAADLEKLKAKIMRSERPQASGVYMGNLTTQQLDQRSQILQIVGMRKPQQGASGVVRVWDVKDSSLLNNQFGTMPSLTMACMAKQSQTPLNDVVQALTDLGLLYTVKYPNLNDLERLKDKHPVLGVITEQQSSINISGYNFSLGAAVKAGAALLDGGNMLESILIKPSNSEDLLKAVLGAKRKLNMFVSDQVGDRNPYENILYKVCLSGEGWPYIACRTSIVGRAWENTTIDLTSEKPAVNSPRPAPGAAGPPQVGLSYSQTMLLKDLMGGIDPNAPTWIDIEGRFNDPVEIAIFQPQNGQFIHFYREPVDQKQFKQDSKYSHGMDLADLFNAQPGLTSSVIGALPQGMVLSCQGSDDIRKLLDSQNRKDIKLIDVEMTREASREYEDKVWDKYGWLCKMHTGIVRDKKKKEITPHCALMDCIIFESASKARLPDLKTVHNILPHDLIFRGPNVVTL

Nc1c(Cl)c(Cl)c(Cl)c(Cl)c1Cl
inactive: [1] | [2] | [3] | [4] | [5] | [6]

O=C(O)COc1nc(Cl)c(Cl)cc1Cl
inactive: [1] | [2] | [3] | [4] | [5] | [6]

Cc1cc(O)ccc1Cl
inactive: [1] | [2] | [3] | [4] | [5] | [6]

O=C(O)CNC(=O)c1c(O)c2ccccc2n(Cc2ccccc2)c1=O
inactive: [1] | [2] | [3] | [4] | [5] | [6]

COc1ccc2c(c1)[C@]13CCCCC1C(C2)N(C)CC3 (stereo partly specified)
inactive: [1] | [2] | [3] | [5] | [6]

CC(C)NCC(O)c1ccc([N+](=O)[O-])cc1 (stereo unspecified)
inactive: [1] | [2] | [3] | [4] | [5] | [6]

O=[N+]([O-])c1ncc[nH]1
inactive: [1] | [2] | [3] | [4] | [5] | [6]

CC(=Cc1csc(C)n1)[C@@H]1C[C@H]2O[C@]2(C)CCC[C@H](C)[C@@H](O)[C@@H](C)C(=O)C(C)(C)[C@@H](O)CC(=O)O1
inactive: [3] | [4] | [5] | [6]
active: [1] 1 nM

CCOP(=O)(OCC)C(C)NC(=O)N(CCCl)N=O (stereo unspecified)
inactive: [1] | [3] | [4] | [5] | [6]

CC(=O)OCC1=C(C(=O)O)N2C(=O)[C@@H](N)[C@@H]2SC1
inactive: [1] | [3] | [4] | [5] | [6]
